# Measured values as given in PMC9911399, “Two distinct binding modes provide the RNA-binding protein RbFox with extraordinary sequence specificity”.
# Substitutions are numbered along the chain they refer to; changes in the protein carry UniProt numbers. Whole data set: some 16,000 sequences, median “ka relative to ugcaugu” near 0.096, cut for the highest 2% near 0.35. The sample holds the highest values, similar sequences and a random draw of the others, so the mix is not that of the screen.
# B1: UAUACUA (DNA:RNA)
# RNA: GGGAGACCGGAAUUCAGAUUGUCCUAUACUAUUAAAUCCCGUCGUAGCCACCA
# DNA 1: CAATCTGAATTCCGGTCTCCC
# DNA 2: TGGTGGCTACGACGGGATT
# B2: CUUGGCU (DNA:RNA)
# RNA: B1 RNA with U25C, A26U, A28G, C29G, U30C, A31U
# DNA 1: CAATCTGAATTCCGGTCTCCC
# DNA 2: TGGTGGCTACGACGGGATT
# B3: AAGCCAC (DNA:RNA)
# RNA: B1 RNA with U25A, U27G, A28C, U30A, A31C
# DNA 1: CAATCTGAATTCCGGTCTCCC
# DNA 2: TGGTGGCTACGACGGGATT
# B4: CUGCCGC (DNA:RNA)
# RNA: B1 RNA with U25C, A26U, U27G, A28C, U30G, A31C
# DNA 1: CAATCTGAATTCCGGTCTCCC
# DNA 2: TGGTGGCTACGACGGGATT
# B5: UACUCGG (DNA:RNA)
# RNA: B1 RNA with U27C, A28U, U30G, A31G
# DNA 1: CAATCTGAATTCCGGTCTCCC
# DNA 2: TGGTGGCTACGACGGGATT
# B6: CAGGGUU (DNA:RNA)
# RNA: B1 RNA with U25C, U27G, A28G, C29G, A31U
# DNA 1: CAATCTGAATTCCGGTCTCCC
# DNA 2: TGGTGGCTACGACGGGATT
# B7: CCUACAU (DNA:RNA)
# RNA: B1 RNA with U25C, A26C, U30A, A31U
# DNA 1: CAATCTGAATTCCGGTCTCCC
# DNA 2: TGGTGGCTACGACGGGATT
# B8: UGUCUCG (DNA:RNA)
# RNA: B1 RNA with A26G, A28C, C29U, U30C, A31G
# DNA 1: CAATCTGAATTCCGGTCTCCC
# DNA 2: TGGTGGCTACGACGGGATT
# B9: UGAAGGC (DNA:RNA)
# RNA: B1 RNA with A26G, U27A, C29G, U30G, A31C
# DNA 1: CAATCTGAATTCCGGTCTCCC
# DNA 2: TGGTGGCTACGACGGGATT
# B10: AUUUCAU (DNA:RNA)
# RNA: B1 RNA with U25A, A26U, A28U, U30A, A31U
# DNA 1: CAATCTGAATTCCGGTCTCCC
# DNA 2: TGGTGGCTACGACGGGATT
# B11: CACACCG (DNA:RNA)
# RNA: B1 RNA with U25C, U27C, U30C, A31G
# DNA 1: CAATCTGAATTCCGGTCTCCC
# DNA 2: TGGTGGCTACGACGGGATT
# B12: UGGGUAU (DNA:RNA)
# RNA: B1 RNA with A26G, U27G, A28G, C29U, U30A, A31U
# DNA 1: CAATCTGAATTCCGGTCTCCC
# DNA 2: TGGTGGCTACGACGGGATT
# B13: GUUCCGU (DNA:RNA)
# RNA: B1 RNA with U25G, A26U, A28C, U30G, A31U
# DNA 1: CAATCTGAATTCCGGTCTCCC
# DNA 2: TGGTGGCTACGACGGGATT
# B14: AUAUCCC (DNA:RNA)
# RNA: B1 RNA with U25A, A26U, U27A, A28U, U30C, A31C
# DNA 1: CAATCTGAATTCCGGTCTCCC
# DNA 2: TGGTGGCTACGACGGGATT
# B15: UGAUACC (DNA:RNA)
# RNA: B1 RNA with A26G, U27A, A28U, C29A, U30C, A31C
# DNA 1: CAATCTGAATTCCGGTCTCCC
# DNA 2: TGGTGGCTACGACGGGATT
# B16: CCUAGCC (DNA:RNA)
# RNA: B1 RNA with U25C, A26C, C29G, U30C, A31C
# DNA 1: CAATCTGAATTCCGGTCTCCC
# DNA 2: TGGTGGCTACGACGGGATT
# B17: GGAAGUC (DNA:RNA)
# RNA: B1 RNA with U25G, A26G, U27A, C29G, A31C
# DNA 1: CAATCTGAATTCCGGTCTCCC
# DNA 2: TGGTGGCTACGACGGGATT
# B18: UGGUACG (DNA:RNA)
# RNA: B1 RNA with A26G, U27G, A28U, C29A, U30C, A31G
# DNA 1: CAATCTGAATTCCGGTCTCCC
# DNA 2: TGGTGGCTACGACGGGATT
# B19: GUCCUUG (DNA:RNA)
# RNA: B1 RNA with U25G, A26U, U27C, A28C, C29U, A31G
# DNA 1: CAATCTGAATTCCGGTCTCCC
# DNA 2: TGGTGGCTACGACGGGATT
# B20: CGGUACG (DNA:RNA)
# RNA: GGGAGACCGGAAUUCAGAUUGUCCCGGUACGUUAAAUCCCGUCGUAGCCACCA
# DNA 1: CAATCTGAATTCCGGTCTCCC
# DNA 2: TGGTGGCTACGACGGGATT
# B21: UGGUACC (DNA:RNA)
# RNA: B20 RNA with C25U, G31C
# DNA 1: CAATCTGAATTCCGGTCTCCC
# DNA 2: TGGTGGCTACGACGGGATT
# B22: UUGUCCG (DNA:RNA)
# RNA: B20 RNA with C25U, G26U, A29C
# DNA 1: CAATCTGAATTCCGGTCTCCC
# DNA 2: TGGTGGCTACGACGGGATT
# B23: UUGUUCG (DNA:RNA)
# RNA: B20 RNA with C25U, G26U, A29U
# DNA 1: CAATCTGAATTCCGGTCTCCC
# DNA 2: TGGTGGCTACGACGGGATT
# Target: T1, RBFOX1 RRM RbFoxmut (Fox-RRM*) (Homo sapiens, UniProt Q9NWB1 109-208, R118D;E147R;N151S;E152T)
# T1 sequence: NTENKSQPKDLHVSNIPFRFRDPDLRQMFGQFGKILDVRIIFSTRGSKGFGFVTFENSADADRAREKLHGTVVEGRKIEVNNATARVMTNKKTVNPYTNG
# Assay: EMSA; HiTS-Eq, 1 nM pool, 10 min; buffer printed only for the single-RNA assays: 10 mM Tris pH 7.5, 150 mM NaCl, 3.4 mM EDTA, 0.001% NP-40, 30 C
# Details: tags: His6 N-terminal (pET28a); label: 5' 32P
# In short: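 Relative association constants, normalised to the cognate motif, were derived by comparing read counts of each RNA species with those of the control reaction. The RNA sequenced was the free fraction, separated by 8% native PAGE after a 10 min equilibration in 50 µL of 1 nM 5′-radiolabelled RNA (7 randomized nucleotides) with increasing concentrations of purified wild-type or mutant RbFox RRM.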
row,Binder,binding signal
1,B1,0.0619 KA relative to UGCAUGU
2,B2,0.102 KA relative to UGCAUGU
3,B3,0.0884 KA relative to UGCAUGU
4,B4,0.116 KA relative to UGCAUGU
5,B5,0.0779 KA relative to UGCAUGU
6,B6,0.106 KA relative to UGCAUGU
7,B7,0.0881 KA relative to UGCAUGU
8,B8,0.32 KA relative to UGCAUGU
9,B9,0.0677 KA relative to UGCAUGU
10,B10,0.12 KA relative to UGCAUGU
11,B11,0.12 KA relative to UGCAUGU
12,B12,0.172 KA relative to UGCAUGU
13,B13,0.127 KA relative to UGCAUGU
14,B14,0.0954 KA relative to UGCAUGU
15,B15,0.103 KA relative to UGCAUGU
16,B16,0.149 KA relative to UGCAUGU
17,B17,0.111 KA relative to UGCAUGU
18,B18,0.367 KA relative to UGCAUGU
19,B19,0.116 KA relative to UGCAUGU
20,B20,0.24 KA relative to UGCAUGU
21,B21,0.133 KA relative to UGCAUGU
22,B22,0.188 KA relative to UGCAUGU
23,B23,0.463 KA relative to UGCAUGU
